These molecules were tested on Falciformispora senegalensis CBS197.79 (assay: growth relative to untreated control; higher = less inhibition, active = 20 or less). Conditions: 25 µM.
Summary of the method: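 Viability readout used either MTS (2 h, 490 nm) or resazurin (600 nm). Before this, hyphal fragments of M. mycetomatis MM55 or F. senegalensis CBS197.79 in colourless RPMI 1640 with L-glutamine and MOPS (68–72% transmission at 660 nm) had been exposed in 96-well plates to compound at 100 or 25 µM for 7 days at 37 °C. Growth denotes metabolic activity relative to the untreated growth control, with a medium-plus-dye blank subtracted from both.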

Compound | growth
CC(C)=CC1C(C(=O)OC(C#N)c2cccc(Oc3ccccc3)c2)C1(C)C (configuration not stated) | 78.2% (inactive)
COC(=O)N(C(=O)N1CO[C@@]2(C(=O)OC)Cc3cc(Cl)ccc3C2=N1)c1ccc(OC(F)(F)F)cc1 | 100% (inactive)
Clc1cc(Cl)cc(Nc2nc3cnc(NC4CCCC4)cc3n2C2CCNC2)c1 (configuration not stated) | 52.2% (inactive)
CCOC(=O)CC(SP(=S)(OC)OC)C(=O)OCC (configuration not stated) | 98.4% (inactive)
CNC(=O)c1cc(C#N)cc(C)c1NC(=O)c1cc(Br)nn1-c1ncccc1Cl | 89.6% (inactive)
CNC(=O)Oc1cccc2c1OC(C)(C)O2 | 86.8% (inactive)
COP(=S)(OC)Oc1nc(Cl)c(Cl)cc1Cl | 91.7% (inactive)
CC[C@@H](C(=O)[C@@H](C)[C@@H](O)[C@H](C)[C@@H]1O[C@@H]([C@@H](CC)C(=O)O)CC[C@@H]1C)[C@H]1O[C@]2(C=C[C@@H](O)[C@]3(CC[C@@](C)([C@H]4CC[C@](O)(CC)[C@H](C)O4)O3)O2)[C@H](C)C[C@@H]1C | 102% (inactive)
CN1C(=O)C(C(=O)Nc2ccc(Cl)c(Cl)c2)C(=O)N(C)C1=O | 83.2% (inactive)
O=C1C=C(N(Cc2ccc(Cl)nc2)CC(F)F)CO1 | 96.7% (inactive)
ClC1=C(Cl)[C@@]2(Cl)[C@H]3C[C@@H](Cl)[C@H](Cl)[C@H]3[C@@]1(Cl)C2(Cl)Cl | 64.8% (inactive)
CC[C@H]1CN2CCc3cc(OC)c(OC)cc3[C@@H]2C[C@@H]1C[C@H]1NCCc2cc(OC)c(OC)cc21 | 100% (inactive)
CC(COc1ccc(Oc2ccccc2)cc1)Oc1ccccn1 (configuration not stated) | 88.9% (inactive)
NCCc1cn(S(=O)(=O)c2c(Cl)nc3sccn23)c2ccccc12 | 13.2% (active)
CCc1nn(C)c(C(=O)NCc2ccc(Oc3ccc(C)cc3)cc2)c1Cl | 98.1% (inactive)
CC(C)(C)Nc1cc2c(cn1)nc(Nc1cc(Cl)cc(C(F)(F)F)c1)n2C1CCNC1 (configuration not stated) | 15.1% (active)
Cc1cc(C2=NOC(c3cc(Cl)cc(Cl)c3)(C(F)(F)F)C2)ccc1C(=O)NCC(=O)NCC(F)(F)F (configuration not stated) | 92.4% (inactive)
CC(C)=CC1C(C(=O)OCN2C(=O)C3=C(CCCC3)C2=O)C1(C)C (configuration not stated) | 93.7% (inactive)
CNC(=O)c1cc(Cl)cc(C)c1NC(=O)c1cc(Br)nn1-c1ncccc1Cl | 93.3% (inactive)

Compound | growth
CN1C2CCC1CC(C#N)C2 (configuration not stated) | 92.1% (inactive)
O=C(NC(=O)c1ccccc1Cl)Nc1ccc(OC(F)(F)F)cc1 | 84.1% (inactive)
COc1ccc(C[C@H]2NC[C@H](O)[C@H]2OC(C)=O)cc1 | 5.78% (active)
CC1(C)C(C=C(Cl)Cl)C1C(=O)OC(C#N)c1ccc(F)c(Oc2ccccc2)c1 (configuration not stated) | 94% (inactive)
CNC(=O)O/N=C(/C)SC | 86.2% (inactive)
COc1cc(/C=N/c2c(SC(F)(F)F)c(C#N)nn2-c2c(Cl)cc(C(F)(F)F)cc2Cl)ccc1O | 84.8% (inactive)
N#CCNC(=O)c1cnccc1C(F)(F)F | 85.9% (inactive)
Clc1ccc(C(OCCN2CCCCC2)c2ccccc2)cc1 (configuration not stated) | 100% (inactive)
CCS(=O)c1c(C#N)nn(-c2c(Cl)cc(C(F)(F)F)cc2Cl)c1N (configuration not stated) | 82.1% (inactive)
CN(C)CCn1c(Nc2cc(Cl)cc(C(F)(F)F)c2)nc2cnc(NC3CCCC3)cc21 | 94.1% (inactive)
O=C(NC(=O)c1c(F)cccc1F)Nc1ccc(Cl)cc1 | 92.8% (inactive)
Cc1c(COC(=O)[C@@H]2[C@H](C=C(Cl)C(F)(F)F)C2(C)C)cccc1-c1ccccc1 | 87.1% (inactive)
CCN(CC)c1nc(C)cc(OP(=S)(OC)OC)n1 | 96% (inactive)
FC(F)(F)c1cc(Cl)cc(Nc2nc3cnc(OC4CCC4)cc3n2[C@@H]2CCNC2)c1 | 99.8% (inactive)
N#Cc1nn(-c2c(Cl)cc(C(F)(F)F)cc2Cl)c(N)c1S(=O)C(F)(F)F (configuration not stated) | 92.1% (inactive)
CC(C)Nc1cc2c(cn1)nc(Nc1cc(Cl)cc(C(F)(F)F)c1)n2C1CCNC1 (configuration not stated) | 66.7% (inactive)
CCOCn1c(-c2ccc(Cl)cc2)c(C#N)c(Br)c1C(F)(F)F | 79.6% (inactive)
CCOP(=S)(OCC)Oc1nc(Cl)c(Cl)cc1Cl | 92.9% (inactive)

— the supplement of paper PMC11172423
